# Paper PMC7819943, “Rice protein-binding microarrays: a tool to detect cis-acting elements near promoter regions in rice”
# In all, about 35,000 sequences were measured (“fluorescence intensity (a.u.)”: median about 10,000, highest 2% from about 52,000 on). Only a selection was taken, and the highest values are over-represented in it overall.
# Molecular target: T1, OsWOX13 (Oryza sativa, UniProt Q5QMM3 1-267)
# T1 sequence: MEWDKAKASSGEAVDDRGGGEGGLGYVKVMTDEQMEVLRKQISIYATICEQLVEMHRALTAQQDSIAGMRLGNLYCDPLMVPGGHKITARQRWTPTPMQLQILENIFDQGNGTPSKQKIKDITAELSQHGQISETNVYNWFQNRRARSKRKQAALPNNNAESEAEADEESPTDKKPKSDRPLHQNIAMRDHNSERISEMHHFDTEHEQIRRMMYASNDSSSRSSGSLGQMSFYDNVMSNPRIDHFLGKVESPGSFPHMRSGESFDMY
# Test: protein-binding microarray (RPBM); PBS, 2% BSA, 51.3 ng/ul salmon testes DNA, 50 uM zinc acetate, 200 nM TF, 25 C, 1 h; high values mean tight binding
# Conditions: protein: recombinant; tags: N-terminal polyhistidine and DsRed monomer fusion (pET32a); label: CyDye5-dUTP incorporated in the synthesized complementary strand; 3' TTTTT single-stranded linker to array surface; dsDNA, one strand shown
# In short: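 Binding signal is reported as fluorescence intensity per feature (arbitrary units) from an Axon 4000B scanner. Incubation used 200 nM of each Ni–NTA-purified, N-terminally polyhistidine- and DsRed-fused transcription factor from E. coli BL21-CodonPlus on a double-stranded custom Agilent array for 1 h at 25 °C, with 50 µM zinc acetate in the buffer, followed by washing.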
row,Sequence,binding signal
1,TGGCACACTAATTAGGGAGAAAATCTCTATCTTGTGTTGTCGGAGTCACCTAGTGCAG,9710 fluorescence intensity (a.u.)
2,TGTAATTATAATTTATTTTATTGTGATTTGATTTATCATCCGGAGTCACCTAGTGCAG,59800 fluorescence intensity (a.u.)
3,TGGAATGATGGATAAAGTCCAAGTTTGACCTGAGTCAAAGCGGAGTCACCTAGTGCAG,6270 fluorescence intensity (a.u.)
4,GCTTAATTAGCCGCTTCAGTTGCACAGTAACTGAGGAACCCGGAGTCACCTAGTGCAG,32700 fluorescence intensity (a.u.)
5,AATAATCATACTAATTATATAAGTATATACTAAATATTATCGGAGTCACCTAGTGCAG,7370 fluorescence intensity (a.u.)
6,GTACAAAATTATCTAAAATTAACTACAAAATTATGTACTACGGAGTCACCTAGTGCAG,12800 fluorescence intensity (a.u.)
7,TAATTGATTAGCAGTAAGGTATTGGTTGTCCAATCTTGCTCGGAGTCACCTAGTGCAG,58400 fluorescence intensity (a.u.)
8,TTCTGATTGATGTCAGGAGTGGCGTGCGTACCAGTGCTGTCGGAGTCACCTAGTGCAG,58100 fluorescence intensity (a.u.)
9,CAGTTTTGGTTAATTAAGTAAATAATTGTCCTCAGAAAGTCGGAGTCACCTAGTGCAG,15100 fluorescence intensity (a.u.)
10,GGTAATGATTTAACACCACCTAATTTATTTTGAACAAGCTCGGAGTCACCTAGTGCAG,20500 fluorescence intensity (a.u.)
11,CGAGCTTTAATCAATTAATCTGGAGTTTAGTGAATATATTCGGAGTCACCTAGTGCAG,9200 fluorescence intensity (a.u.)
12,ACAATGATTGATTAATGTTTGATAGTAACAGCCATGAGAGCGGAGTCACCTAGTGCAG,58800 fluorescence intensity (a.u.)
13,TACCCATCACCAAAATTACCATAAACACAACATACTTAGGCGGAGTCACCTAGTGCAG,4380 fluorescence intensity (a.u.)
14,ATGTTGATTGGAGTCTGATAACTTGTCACTGGATGACATGCGGAGTCACCTAGTGCAG,61700 fluorescence intensity (a.u.)
15,CAAGATTGGGCGAGGGAGGGAGGAGTCCAGATCCTGCCTCCGGAGTCACCTAGTGCAG,3250 fluorescence intensity (a.u.)
16,TCTGATTGACGGTGTTTGCAAGCAGAGTTCCTCTTCTTGGCGGAGTCACCTAGTGCAG,61500 fluorescence intensity (a.u.)
17,TCTAATTGAAATTATTGTGTTTATGTATAAAGACAAATACCGGAGTCACCTAGTGCAG,24900 fluorescence intensity (a.u.)
18,TACCTCGCGACTAATTGGGCCTCCACTAACACCTAGATTCCGGAGTCACCTAGTGCAG,4340 fluorescence intensity (a.u.)
19,TGTGTTCTTGATTTGTGTTGTGTTTGTAGATCGTAGTTTGCGGAGTCACCTAGTGCAG,10200 fluorescence intensity (a.u.)
20,CTCCGATTAATGTGGAAATTTCTAACCTCTACAGCGAACGCGGAGTCACCTAGTGCAG,6190 fluorescence intensity (a.u.)

row,Sequence,binding signal
1,CCCACATGCCAGACTGATTGCCAGTCATGAGCAAGGGTCCCGGAGTCACCTAGTGCAG,23900 fluorescence intensity (a.u.)
2,CTCAAAATTTAAATTTAAGGTTAAAAGTTAAAATTTTACGCGGAGTCACCTAGTGCAG,21200 fluorescence intensity (a.u.)
3,ATGTCGACATACGTAATTAATGTACACTCAGAACATGTCGCGGAGTCACCTAGTGCAG,4870 fluorescence intensity (a.u.)
4,CTCAAATTATTGTTAAACCTTCATATAAATCGACCCCAATCGGAGTCACCTAGTGCAG,7650 fluorescence intensity (a.u.)
5,ATCATAACTCCATCAGATAATTTGTGCAGAACGGCAGAACCGGAGTCACCTAGTGCAG,5500 fluorescence intensity (a.u.)
6,TAGTGTAATTTAACACTTAATTAGCCACATTTGTTACACACGGAGTCACCTAGTGCAG,61900 fluorescence intensity (a.u.)
7,GAACAGGTAATTTAAAATTGATGGAGTTCATAGGATGTCACGGAGTCACCTAGTGCAG,24200 fluorescence intensity (a.u.)
8,TTCTGAATGTGATTGAATTAATTGGACTTGCGTTGACCTTCGGAGTCACCTAGTGCAG,59500 fluorescence intensity (a.u.)
9,CTCCACTAATCCTACCAATTAACGAGTCGTACTCAATAATCGGAGTCACCTAGTGCAG,7550 fluorescence intensity (a.u.)
10,GTGGTTGTATTAAATATATTGATAGTTAGGTATATGAATACGGAGTCACCTAGTGCAG,4110 fluorescence intensity (a.u.)
11,ATATAGTTGTGATTAATTAGTGAGTAGAGTGTGATACCTGCGGAGTCACCTAGTGCAG,22100 fluorescence intensity (a.u.)
12,ATTAATTGATTGGATTGGTTGTGTGCATTATTTCATCTAACGGAGTCACCTAGTGCAG,65200 fluorescence intensity (a.u.)
13,AGCTATTAGTAGATTGGCTATAAATGAATTGGAGTTAGTACGGAGTCACCTAGTGCAG,14900 fluorescence intensity (a.u.)
14,CCTCATCCCTGATTGTGATTTTCTTTCCACACCACCCGGACGGAGTCACCTAGTGCAG,19500 fluorescence intensity (a.u.)
15,GTGATTGGCGCGATCCGTGCGCTTGCCGTCTTGCCGGCGTCGGAGTCACCTAGTGCAG,30100 fluorescence intensity (a.u.)
16,CGCTTGATCTGGGGTGGGGTCGCGAGTGGTGGAGGAGGTGCGGAGTCACCTAGTGCAG,3600 fluorescence intensity (a.u.)
17,CTTAATTAGCATGAAACACAAGTAGTATATGATTACACCACGGAGTCACCTAGTGCAG,33100 fluorescence intensity (a.u.)
18,TATAGATTAGAGAATTAGTGGAGAACAAAATATAATAAAGCGGAGTCACCTAGTGCAG,5050 fluorescence intensity (a.u.)
19,AGCGCAACTAATTAAACTAGGCTTATCAGGCGACAGCGGCCGGAGTCACCTAGTGCAG,4920 fluorescence intensity (a.u.)
20,AAAAGGATATGATTTGAAATGGCATTAAAGTGAATAGGCCCGGAGTCACCTAGTGCAG,4540 fluorescence intensity (a.u.)

row,Sequence,binding signal
1,TTAAATTATATTTATATCAAATTATACTTTGATCAATACTCGGAGTCACCTAGTGCAG,39900 fluorescence intensity (a.u.)
2,ACCATTAATAGATTGAGAGCGAATGAATTGGTGCCACGTGCGGAGTCACCTAGTGCAG,55000 fluorescence intensity (a.u.)
3,GATTAATTGAAAGTTTACATGGACGACGTTGACTCGGGGCCGGAGTCACCTAGTGCAG,54700 fluorescence intensity (a.u.)
4,ATTATTGATTTGATGAAACTAATTTAGTATTATAAATATTCGGAGTCACCTAGTGCAG,34600 fluorescence intensity (a.u.)
5,AATTGATGATGAAATAATGAATGATATTTGACAAGGAGCTCGGAGTCACCTAGTGCAG,17300 fluorescence intensity (a.u.)
6,AAACCTAATTAATCATGCGCAAATGGCTTTCTTGTTTTGCCGGAGTCACCTAGTGCAG,22900 fluorescence intensity (a.u.)
7,CGAATCTAAACAATCAATATTTAATTATACTTCCTCTAGACGGAGTCACCTAGTGCAG,12600 fluorescence intensity (a.u.)
8,TGTTATAATAGTGTAGATTGATCGATATAATTGTATATGACGGAGTCACCTAGTGCAG,3170 fluorescence intensity (a.u.)
9,TCTCTTACTCTTGTTGATTGACACCGGTCATCAGTAGTTCCGGAGTCACCTAGTGCAG,43200 fluorescence intensity (a.u.)
10,TAAAATTAAATTTACAAGGGTTAATTCGCGAGTAATAACGCGGAGTCACCTAGTGCAG,12300 fluorescence intensity (a.u.)
11,CAGAATGATTGTGCTTAATTGTAAAATTGATTTTAGGATTCGGAGTCACCTAGTGCAG,61100 fluorescence intensity (a.u.)
12,CTAGAAATTAGGTGATTAATTTATTAAACACAATATTGCCCGGAGTCACCTAGTGCAG,56900 fluorescence intensity (a.u.)
13,GATTATAATTTGTAAGATAATTGACCATGGAGAAGATTCACGGAGTCACCTAGTGCAG,16300 fluorescence intensity (a.u.)
14,AATCCTAATTATAAGATTTAAGACCTTTCTCTTCACTTCACGGAGTCACCTAGTGCAG,9800 fluorescence intensity (a.u.)
15,GTCATAATTTGAAATTCAAATTTAAACTATTCAAACAAAGCGGAGTCACCTAGTGCAG,23300 fluorescence intensity (a.u.)
16,AATGCTAATGACAGATTAATTAGGCTTAATAAATTTGTCTCGGAGTCACCTAGTGCAG,29500 fluorescence intensity (a.u.)
17,TTCAAATTTAATGCAAAGATTAAGTTGATGAGAAACGACGCGGAGTCACCTAGTGCAG,6640 fluorescence intensity (a.u.)
18,TCAAGCTTCTGCAATTTAGTTGATTGATCGAATTAATCAGCGGAGTCACCTAGTGCAG,24600 fluorescence intensity (a.u.)
19,GCGTCCATCTAATCTAATCTAACCACCCTGCACGAATCGCCGGAGTCACCTAGTGCAG,8750 fluorescence intensity (a.u.)
20,ATTAATGAACTGTGACATTTCCTTAATTTCATTTTGCTCTCGGAGTCACCTAGTGCAG,23800 fluorescence intensity (a.u.)
